# This is a sample that favours compounds with a hit; in the whole collection about 4.7% have one here.
# TRHR enhancer: TRH receptor (human) allosteric enhancement; AID 493056; hit rate 0.66% among 360,000; P34981; TRHR cells, fluo-8 calcium fluorescence, EC20 TRH enhancement; enhancement, % at 2 µM; in the data active = enhancement above about 30%; note: 0% is about no effect
# Target sequence (P34981 whole entry, looked up): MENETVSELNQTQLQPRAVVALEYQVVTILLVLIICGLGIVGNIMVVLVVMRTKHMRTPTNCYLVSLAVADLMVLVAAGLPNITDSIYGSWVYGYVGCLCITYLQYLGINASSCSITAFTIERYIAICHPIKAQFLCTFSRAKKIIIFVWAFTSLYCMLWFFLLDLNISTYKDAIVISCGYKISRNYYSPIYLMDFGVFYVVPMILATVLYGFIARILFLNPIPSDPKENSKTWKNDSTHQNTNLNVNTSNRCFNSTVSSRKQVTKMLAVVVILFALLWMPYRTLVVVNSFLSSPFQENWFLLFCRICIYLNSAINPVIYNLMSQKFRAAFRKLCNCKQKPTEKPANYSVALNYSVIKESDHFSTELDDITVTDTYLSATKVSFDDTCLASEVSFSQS
#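 TRHR-expressing cells loaded with fluo-8 calcium dye were read kinetically (ex 480/em 530) during compound addition, then stimulated with an EC20 of TRH (10 nM final). Enhancement of the Gq-mediated intracellular calcium response was scored.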
# D1 agonist: activates the human D1 dopamine receptor; P21728; HEK293 T-REx D1 cells, calcium flux, agonist mode; activation, % at 2 µM; hit rate 1% among 360,000; AID 504660; note: 0% is about no effect
#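 Inducible HEK293 T-REx D1 cells, force-coupled to calcium signalling, were plated at 4000 cells/well with tetracycline and held overnight at 30 C. After no-wash calcium dye loading, compound-evoked calcium rise over 180 s flagged agonists.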
# TRHR ag: TRH receptor (human) agonism | AID 493084 | activation, % at 2 µM | TRHR cells, calcium flux fluo-8, FDSS agonist mode | P34981 | hit rate 0.18% among 360,000; note: 0% is about no effect
#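 TRHR-expressing cells loaded with fluo-8 calcium dye; 23 nL library compound pin-transferred, kinetic FDSS fluorescence (Ex 480/Em 530) recorded about 180 s for agonist-induced calcium release, before a 10 nM TRH EC20 addition for potentiator mode.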
# D1 potentiator: human D1 dopamine receptor positive modulation; P21728; HEK293 TREx D1 cells, calcium flux, dopamine EC20 potentiation; potentiation, % at 10 µM; hit rate 0.036% among 360,000; in the data active = potentiation above about 30%; note: 0% is about no effect
# D1 antag: blocks dopamine activation of the human D1 receptor; hit rate 3.2% among 360,000; HEK293 TREx D1 cells, calcium flux, dopamine EC80; active compounds read low; P21728; activity change, negative = inhibition, % at 10 µM; AID 504652; in the data active = activity change below about -30%; note: % is set by controls: 0 for no effect and ±100 for the full control effect
#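 HEK293 T-REx cells expressing inducible, force-coupled D1 receptor; no-wash Ca dye, 30–90 min RT. Cmpd → 180 s read at 1 Hz → EC80 DA → 180 s read.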
# Active calls of the source: *; . = no result shown. Cut-off read from the data, not from the text of the source, unless noted: active = activation above about 30%; inactive = the rest.
SMILES,TRHR enhancer,D1 agonist,TRHR ag,D1 potentiator,D1 antag
O=c1c2oc3ccccc3c2n(Cc2ccc(Cl)cc2)c(=O)n1Cc1ccccc1,-3,4,1,1,-13
CN(C(=O)CSc1nc2ccc(NC(=O)c3cccs3)cc2s1)c1ccccc1,-5,0,-1,-2,-6
CCOC(=O)c1ccc(NC(=O)Cn2c(=O)cc(C)c3c(C)nn(-c4ccc(CC)cc4)c32)cc1,3,3,1,-2,-6
CCOC(=O)Cn1c(=O)cc(-c2ccccc2)c2c(C)nn(C)c21,-6,5,0,-7,-10
CCN(CC)CCCOc1ccc(C)cc1Br,-5,4,0,-9,-38*
COc1ccc(NCC(=O)Nc2ccc(Br)cc2F)c(OC)c1,0,3,1,-2,0
Cc1ccc(CC(=O)Nc2ccc(F)c([N+](=O)[O-])c2)cc1,-4,9,-1,-9,-43*
Cc1cccc(S(=O)(=O)c2cn(C)c3cc(N4CCCCCC4)c(F)cc3c2=O)c1,2,0,0,1,0
O=CNCc1nc2ccccc2n1CCCc1ccccc1,-2,23,0,-3,10
CN(C(=O)c1cc(S(=O)(=O)N2CCc3ccccc32)cn1C)C1CCCCC1,0,3,0,1,-54*
CCC(C)NC(=O)C1CCC(CNS(=O)(=O)c2ccc3c(c2)CC(C)N3C(=O)C2CC2)CC1 (centres undefined),2,5,0,-2,2
Cc1ccc(-c2noc(CCC(=O)NCC3CCN(Cc4cccc(C)c4)CC3)n2)cc1,6,51*,4,-10,-24
CC(=O)c1ccc(NC(=O)CCc2c(C)nn(-c3ccc4nnc(C)n4n3)c2C)cc1,9,0,0,-5,2
CCN1CCN(Cc2c(O)ccc3oc(C)c(C(=O)Nc4cccc(Cl)c4C)c23)CC1,-9,23,2,0,-6
COc1ccc(-c2noc(CSc3nnc(C)n3-c3cccc(C)c3)n2)cc1,-2,10,0,-2,-34*
CCOC(=O)c1cccnc1SCC(=O)N(C)c1ccccc1,3,5,0,1,-44*
CCOc1ccc(NC(=O)c2oc3ccccc3c2NC(=O)Cc2cccc(C)c2)cc1,7,2,-1,3,-5
CCc1noc(C)c1C(=O)N1CCN(S(=O)(=O)c2ccc(Br)cc2)CC1,0,-3,-1,-7,-72*
CCOc1ccc(OCC)c(NC(=O)c2cnn(-c3ccc(F)cc3)c2-n2cccc2)c1,-3,3,1,-1,-14
O=C(Nc1ccc(C(F)(F)F)cc1)C1(c2cccs2)CCOCC1,8,-3,1,2,.
O=C(/C(N=Nc1cccc([N+](=O)[O-])c1)=C(/O)c1ccc(Br)cc1)C(F)(F)F,6,13,4,-14,-30*
Cc1cc(C)c(NC(=O)C2CCCN2CCO)c(C)c1 (centres undefined),-2,1,2,-2,13
c1coc(CNc2nc(N3CCCCC3)nc3ccccc23)c1,1,19,-1,-20,-32*
CCN1CCN(C(=O)c2ccc(CSc3ccc(C)cc3)cc2)CC1,21,183*,0,21,5
CCCN1C(=O)CC(c2ccco2)Sc2ccccc21 (centres undefined),-2,0,0,-11,-18
SMILES,TRHR enhancer,D1 agonist,TRHR ag,D1 potentiator,D1 antag
CCOc1ccc(C2OC(=O)Cc3cc(OC)c(OC)cc32)cc1 (centres undefined),-1,4,-3,-4,-31*
Cc1ccc(OCCC(=O)Nc2ccc3c(c2)OCO3)cc1,4,1,1,-1,6
CCc1ccc(OCC(=O)N(Cc2ccco2)Cc2ccco2)cc1,-5,3,1,0,-18
COc1ccccc1COC(=O)C(NC(=O)c1ccc(C)cc1)C(C)C (centres undefined),-17,4,0,-7,-32*
Cc1ccn2c(C(=O)NNC(=O)Nc3ccc(Cl)cc3)c(C)nc2c1,2,2,-1,-2,-11
O=C(Nc1ccccc1OC(F)F)c1oc2ccccc2c1COc1ccccc1,-4,32*,3,-2,-8
COc1ccc(F)cc1S(=O)(=O)NCCc1sc2nc(-c3ccc(F)cc3)nn2c1C,1,15,0,-1,.
CC1=C(c2ccc(C)c(C)c2)S(=O)(=O)N=C1N1CCN(c2cccc(C(F)(F)F)c2)CC1,0,5,0,0,2

# Source: PubChem (National Center for Advancing Translational Sciences (NCATS))
